Experimental data published in PubChem BioAssay AID1159580 (chemical genetic matrix, 2015).
In all, about 5,500 compounds went through this assay and about 2,000 (36%) were called active. About 18% were inconclusive and are not listed. No stated cut-off is given here; in the data, active means normalized growth mostly below about 0.91 (no sharp cut-off); inconclusive means no clear call, values can overlap the other calls; inactive means mostly above about 0.92. This is one part of the list.

Test: chemical genetic growth profiling, strain panel (AID 1159580);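 further: tested at 20 µM; growth read once vehicle control cultures reached saturation at 30 °C; 1 = growth at the plate median or of vehicle wells; lower values mean less growth of the strain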
Conditions: growth OD
[1] = S. cerevisiae deletion strains, locus YAL013W, strain DEP1, active compounds read low
[2] = S. cerevisiae deletion strains, locus YBR229C, strain ROT2, active compounds read low
[3] = S. cerevisiae deletion strains, locus YDL101C, strain DUN1, active compounds read low
[4] = S. cerevisiae deletion strains, locus YDR150W, strain NUM1, active compounds read low
[5] = S. cerevisiae deletion strains, locus YEL061C, strain CIN8, active compounds read low
[6] = S. cerevisiae deletion strains, locus YGR078C, strain PAC10, active compounds read low
[7] = S. cerevisiae deletion strains, locus YHR030C, strain SLT2, active compounds read low
[8] = S. cerevisiae deletion strains, locus YHR087W, strain rtc3, active compounds read low
[9] = S. cerevisiae deletion strains, locus YJR043C, strain POL32, active compounds read low
[10] = S. cerevisiae deletion strains, locus YJR075W, strain HOC1, active compounds read low
[11] = S. cerevisiae deletion strains, locus YLR039C, strain RIC1, active compounds read low
[12] = S. cerevisiae deletion strains, locus YLR058C, strain SHM2 (second series), active compounds read low
[13] = S. cerevisiae deletion strains, locus YLR085C, strain ARP6, active compounds read low
[14] = S. cerevisiae deletion strains, locus YLR262C, strain YPT6, active compounds read low
[15] = S. cerevisiae deletion strains, locus YML094W, strain GIM5, active compounds read low
[16] = S. cerevisiae deletion strains, locus YMR219W, strain ESC1, active compounds read low
[17] = S. cerevisiae deletion strains, locus YMR263W, strain SAP30, active compounds read low
[18] = S. cerevisiae deletion strains, locus YNL128W, strain TEP1, active compounds read low
[19] = S. cerevisiae deletion strains, locus YNL153C, strain GIM3, active compounds read low
[20] = S. cerevisiae deletion strains, locus YNL298W, strain CLA4 (second series), active compounds read low
[21] = S. cerevisiae deletion strains, locus YNL322C, strain KRE1, active compounds read low
[22] = S. cerevisiae deletion strains, locus YNR030W, strain Alg12, active compounds read low
[23] = S. cerevisiae deletion strains, locus YPL055C, strain LGE1, active compounds read low
[24] = S. cerevisiae deletion strains, locus YPL241C, strain CIN2, active compounds read low
[25] = S. cerevisiae deletion strains, locus YPR135W, strain CTF4, active compounds read low

Measured: normalized growth

COc1ccc(-n2c(-c3ccc(C)cc3)csc2=N)cc1
inactive: [1] 0.996 | [2] 1 | [3] 1 | [4] 1.02 | [5] 0.97 | [6] 1 | [7] 1.05 | [8] 0.995 | S. cerevisiae deletion strains, locus YJL187C, strain SWE1, active compounds read low 0.985 | [9] 1.01 | [10] 1.01 | [11] 1.01 | [12] 1 | [13] 0.918 | [14] 1 | [15] 0.996 | [16] 1.01 | [17] 1.03 | S. cerevisiae deletion strains, locus YMR307W, strain GAS1, active compounds read low 1.03 | [18] 0.992 | [19] 1.03 | [20] 0.983 | [21] 1 | [22] 0.988 | [23] 1.03 | [24] 1.01 | [25] 1.24 | S. cerevisiae strains, strain wild type, active compounds read low 0.994

COc1ccc(-c2ccc(C=C(C#N)C#N)s2)cc1
inactive: [1] 0.946 | S. cerevisiae deletion strains, locus YCL061C, strain MRC1, active compounds read low 0.95 | [3] 0.95 | [4] 0.967 | [5] 0.922 | [7] 0.943 | [8] 0.939 | [9] 0.958 | [10] 1.01 | [12] 0.971 | [13] 0.912 | [14] 0.832 | [15] 0.899 | [16] 0.969 | [17] 0.974 | [18] 0.977 | [19] 0.938 | [20] 0.895 | [21] 0.964 | [22] 0.903 | [23] 0.932 | [24] 1.07 | [25] 0.948
active: [2] 0.918 | [6] 0.925 | [11] 0.757
